Each structure is given as a SMILES string. The campaign covered roughly 52,000 compounds. About 4,300 (8.3%) were called active. The sample holds actives, similar compounds and a random draw of the others, so the mix is not that of the screen. A number with no mark means an inactive call. Rule as the data show it: active = survival mostly below about 52% (no sharp cut-off); inactive = mostly above about 56%.

This experiment deals with DeltatarO mutant. The experiment can be described thus: growth inhibition of S. aureus wild type versus tarO mutant, primary screen, teichoic acid synthesis inhibitors, RN4220, OD600 (AID 463173). As to conditions: OD600, 18 h, hits give low values, screened at 18.75 µg/mL (by protocol).
Take `Ic1ccc(Nc2nc3nonc3nc2N/N=C\c2ccco2)cc1`: the survival is 53%.
Turning to `COc1ccc(CCNC(=O)c2ccc3c(c2)N(Cc2ccccc2C)C(=O)c2ccccc2S3)cc1OC`, the survival was 118%.
Under `CCOC(=O)c1cnc2c(ccc3ccccc32)c1Nc1ccccc1O` stands 69%; under `Cc1ccc(-c2cc(NC(=O)COc3ccc(Cl)c(C)c3)on2)cc1`, 86%.
The same measure for `COc1ccc(-c2noc(-c3ccc(N4CCN(C)CC4)c([N+](=O)[O-])c3)n2)cc1`: 42% (active); for `CCc1nnc2c3ccccc3nc(N3CCN(c4cc(Cl)ccc4C)CC3)n12`: 104%; for `CCOC(=O)Cn1c(=O)sc2ccccc21`: 94%.
The same measure for `COc1ccc(C(=O)NCC(c2ccco2)S(=O)(=O)c2ccc(F)cc2)cc1` (stereo not given): 68%; for `Cc1ccc(-c2nnc(Nc3ccccc3O)c3ccccc23)cc1`: 49% (active); for `CCCCC(=O)N1CCN(c2nc3c(C)c(C)ccc3s2)CC1`: 46% (active).
As for `CC(C)=NNS(=O)(=O)c1ccc(N2CCCC2=O)cc1`, the survival is 71%.
As for `Cc1ccc(-c2ccc(=O)n(Cc3ccc(F)cc3)n2)cc1`, the survival was 50%.
On to `COc1cc(OC)cc(C(=O)Nc2ccc(-c3nc4ccccc4s3)c(C)c2)c1`, for which the survival is 117%.
The same measure for `Cc1ccc(N2CCN(C(=O)c3nn(C)c4c3CS(=O)(=O)c3ccccc3-4)CC2)c(C)c1`: 77%; for `COc1ccc2c(c1)-c1nc(NC(=O)c3ccc(Cl)cc3)sc1CC2`: 96%.
In the case of `COc1ccc(Cl)cc1NC(=O)C1CCN(S(=O)(=O)c2ccc3c(c2)CC(C)N3C(C)=O)CC1` (stereo not given), the survival is 92%.
Regarding `CCOc1ccc(CCNC(=O)c2ccc(-n3c(C)cc4c3CCC(C)C4)cc2)cc1OCC` (stereo not given), the survival is 82%.
Consider `COc1ccc(Cl)cc1C(=O)CSc1nnnn1C1CCCCC1`, for which the survival was 93%.
`O=C(Nc1ccc(C(=O)OCc2cc(=O)n3nc(C4CC4)sc3n2)cc1)c1cccc(F)c1`: the survival was 67%.
Turning to `CCOC(=O)c1c(NC(=O)C2c3ccccc3Oc3ccccc32)sc2c1CCC(CC)C2` (stereo not given), the survival is 52%.
For the compound `COc1cccc(CNS(=O)(=O)c2cc3[nH]c(=O)c(=O)[nH]c3cc2C)c1`, the survival was 67%.
Consider `COc1ccc(Br)c2c1-c1nc(NC(=O)c3ccccc3SC)sc1C2`, for which the survival was 105%.
The same measure for `CCOC(=O)c1[nH]c(C)c(CCC(=O)Nc2ccccc2C(=O)OC)c1C`: 77%; for `COc1ccc(C2CC(=O)c3cc(-c4nc(-c5ccc(Cl)cc5)cs4)c(=O)[nH]c3C2)cc1OC` (stereo not given): 59%; for `CCOc1ccccc1CNC(=O)c1ccc2nc(CCc3ccccc3)oc2c1`: 83%.
Regarding `COc1ccc2nc(NC(=O)c3nc(S(=O)(=O)Cc4ccccc4)ncc3Cl)sc2c1`, the survival is 77%.
Turning to `COc1ccc(C2CC(=O)Nc3cc4c(cc32)OCO4)c(OC)c1` (stereo not given), the survival is 80%.
As for `O=C(O)CCSc1nnnn1-c1ccccc1`, the survival is 73%.
`CCOc1ccccc1NC(=O)c1cc2c(=O)[nH]c3ccccc3c2s1`: the survival was 60%.
With `COc1ccc(OC)c(C2Nc3c(C)cc(C)cc3-c3cc(C)nn32)c1` (stereo not given), the survival was -3% (active).
With `Cc1ccc(-c2nc(SCC(=O)Nc3cc(C)on3)c3c(=O)n(C)c(=O)n(C)c3n2)cc1`, the survival was 83%.
Take `CCOc1ccccc1NC(=O)CN(CCc1ccccc1)S(=O)(=O)c1ccc(C)cc1`: the survival is 106%.
For `Cn1nc(-c2ccccc2)c(-c2ccccc2)c(C(=O)Nc2ccc(S(N)(=O)=O)cc2)c1=O`, the survival is 49% (active).
For the compound `CCOC(=O)c1cc2c(=O)n3ccccc3nc2n(CCCOC)c1=NC(=O)c1c(-c2c(F)cccc2Cl)noc1C`, the survival was 54%.
Regarding `CCOC(=O)C1=CN(O)/C(=C\N=O)C=C1`, the survival was 78%.
In the case of `COc1ccc(-n2c(=O)c3ccc(C(=O)NCc4ccc(C)cc4)cc3n(CC(=O)Nc3cccc(F)c3)c2=O)cc1`, the survival is 79%.
As for `Cc1c(C(=O)Nc2ccccc2F)sc2nc3n(c(=O)c12)CCC3`, the survival is 87%.
On to `Cc1nc(C)c(-c2ccc(SCC(=O)Nc3ccc(Br)cc3)nn2)s1`, for which the survival was 101%.
On to `COc1cccc(C(=O)N(Cc2ccc(N(C)C)cc2)Cc2ccco2)c1`, for which the survival is 69%.
As to `COc1cccc(NC(=O)CCN2C(=O)c3ccccc3Sc3ncccc32)c1`, the survival was 102%.
As to `COc1ccc2oc(-c3ccc(C)c(NC(=O)c4ccc(-c5ccccc5[N+](=O)[O-])o4)c3)nc2c1`, the survival is 42% (active).
Under `Cc1cccc(NC(=O)CC2Nc3ccccc3NC2=O)c1` (stereo not given) stands 71%.
On to `Cc1ccccc1NC(=O)CCS(=O)(=O)c1cc(Br)cc2c1N(C(=O)C1CC1)CC2`, for which the survival was 96%.
For `CC1CCCCN1C(=O)c1cc(-c2ccc(Br)cc2)on1` (stereo not given), the survival is 66%.
On to `CC(SCc1ccccc1)C(=O)NCc1ccccn1` (stereo not given), for which the survival is 77%.
Take `CCOc1ccccc1CNC(=O)CCC(=O)N1CCSc2ccccc21`: the survival is 107%.
Consider `CCC(=O)N1CCc2cc(Br)cc(S(=O)(=O)NCCc3ccccc3Cl)c21`, for which the survival is 39% (active).
Take `COc1ccc(Cn2nnc3c(=O)[nH]c(C4CCCN(C(=O)c5ccccc5Cl)C4)nc32)cc1OC` (stereo not given): the survival was 80%.
Under `COc1ccc(Br)cc1C1Sc2ccccc2NC2=C1C(=O)c1ccccc12` (stereo not given) stands 31% (active); under `CCOC(=O)c1ccc(NC(=O)C(=O)NCc2ccco2)cc1`, 63%.
As to `CCOc1ccc(CCNC(=O)C(CC)n2nc(C)c3c(C)n(-c4ccccc4)nc3c2=O)cc1` (stereo not given), the survival was 69%.
Regarding `OC1COCc2nc3ccccc3n2C1` (stereo not given), the survival was 57% (active).
For `CCN(CC)S(=O)(=O)c1ccc2c(c1)c(=O)c(C(=O)NCc1ccccc1OC)cn2C`, the survival was 71%.
Consider `CCOC(=O)c1cc(-c2ccccc2)n(-c2cccc(C(=O)Nc3cccc(SC)c3)c2)c1C`, for which the survival is 32% (active).
As for `COc1ccc(NC(=O)CC2C(=O)N(c3ccccc3)C(=O)N2CCc2sccc2C)cc1` (stereo not given), the survival is 65%.

Values taken from PubChem BioAssay AID463173 (ICCB-Longwood Screening Facility, Harvard Medical School, 2010).
